From PubChem BioAssay
MCF10A rereplic = inducers of DNA re-replication in MCF 10A breast cells. AID 624296. Potency, µM (top dose mostly 46.1 µM), for inactives: at the top dose activity, positive = re-replication, usual class: activators. MCF 10A DNA re-replication, Hoechst nuclear intensity, 48 h. 2.9% of 350,000 active; further: potency means the concentration at half of the fitted maximal effect; % of control where 0% means no effect; nearly all actives have a fitted effect of over 50% in size
IL-1B inflam inh = blocks inflammasome-driven IL-1 beta release. THP-1 LPS/ATP IL-1B secretion, AlphaLISA, 16 h; stronger effect = lower value. activity change, % at 57.5 µM. 4.7% of 360,000 active; in the data active means activity change below about -50%; inconclusive means mostly about -30% to -49%; further: on the % scale 0 is the no-effect control and ±100 the full control effect
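THP-1 cells pretreated 1 hr with compounds (up to 57.5 uM final), then stimulated with LPS (250 ng/mL final) plus ATP (1.25 mM final); secreted IL-1B measured by AlphaLISA after 16 hr, decreased signal indicating inhibition.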
Chronic BCR inh = chronic active BCR signaling inhibition; ABC-DLBCL IkBa-CBG/CBR reporter, luminescence ratio, 4 h; 0.05% of 340,000 active; Potency, µM (top dose mostly 46.1 µM), without a hit: top-dose activity change, negative = inhibition, hits mostly inhibitors; AID 493014; active means well fitted inhibition curve with a large enough effect in the signal ratio, with a control signal flat, not every such curve was filed as active; inconclusive means small, poorly fitted or top-dose-only effect, or effect the other way, or a change in a side signal; the % refers to the signal ratio;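 further: potency means the concentration at half of the fitted maximal effect; plate controls were basal doxycycline-induced cells for no effect and cells given 10 µM MG132 for full effect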
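Doxycycline induced both beetle luciferases in TMD8 lymphoma cells; IKK-driven degradation limits the IkappaBalpha-fused green signal, while red luminescence normalises for cell number and nonspecific effects. Compounds tested up to 46 uM, 4 hrs.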
DT40 TDP1 CPT = DT40-hTDP1 cell growth loss with CPT; chicken DT40 Tdp1-/-;hTDP1 cells + 20 nM CPT, ATP luminescence, 48 h; Potency, µM (doses to about 46.2 µM), for inactives: at the highest dose activity change, negative = growth inhibition, hits mostly inhibitors; 12% of 420,000 active; further: potency means the concentration at half of the fitted maximal effect; on the % scale 0 is the no-effect control and ±100 the full control effect; nearly all actives have a fitted effect of over 55% in size
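Chicken DT40 Tdp1-/- cells complemented with human TDP1, 400 cells/well, exposed to compounds plus 20 nM camptothecin for at least 48 h at 37 C; viability read as ATP content by CellTiter-Glo luminescence.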
TDP1 cell noCPT = qHTS for Inhibitors of human tyrosyl-DNA phosphodiesterase 1 (TDP1): qHTS in cells in absence of CPT; DT40 Tdp1-/- hTDP1 cells, no CPT, ATP luminescence, 48 h; 15% of 420,000 active; Potency, µM (doses to about 46.2 µM), for inactives: top-dose activity change, negative = growth inhibition, actives largely listed as inhibitors; further: potency means the concentration at half of the fitted maximal effect; on the % scale 0 is the no-effect control and ±100 the full control effect; nearly all actives have a fitted effect of over 55% in size
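Seeded 400 DT40-hTDP1 cells/well (vehicle DMSO, no 20 nM CPT); pinned compounds; ≥48 hr at 37 °C; CellTiter-Glo luminescence as viability measure.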
SW480 rerep = induces DNA re-replication in SW480 colon adenocarcinoma cells | 1.8% of 340,000 active | Potency, µM (highest dose often 46.1 µM), for inactives: at the highest dose re-replication activation, usual class: activators | SW480 DNA re-replication, Hoechst DNA content imaging, 48 h; further: potency means the concentration at half of the fitted maximal effect; % of control where 0% means no effect; nearly all actives have a fitted effect of over 55% in size
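250 cells/well; 23 nL cpd via pin tool; 48 hr, 37 C, 5% CO2; Hoechst 40 min; imager read of total nuclear intensity, ex 405/em 500-530 nm.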
* marks the source's active call; other numbers are inactive results; ? = inconclusive; nt = no result given; [ ] = dose if it differs, or a comment. This is a sample that favours compounds with a hit; in the whole collection about 19% have one here. Unless noted, the call rests on the fitted dose curve; in most records, active means well fitted curve in the direction sought with a large enough effect; inconclusive means small, poorly fitted or top-dose-only effect, or another doubt; inactive means no such curve, though single readings can be large; an effect the other way counts as inactive or inconclusive.

SMILES | MCF10A rereplic | IL-1B inflam inh | Chronic BCR inh | DT40 TDP1 CPT | TDP1 cell noCPT | SW480 rerep
O=C(CSc1nc(=O)n(Cc2ccccn2)c2c1CCC2)Nc1ccccc1 | nt | nt | ? | 0% | -22% | nt
COc1cc2c(cc1OC(C)=O)CCCCC2=O | -7% | 0 | nt | -9% | -28% | -5%
C/C=C/c1ccc2oc(-c3ccc(O)cc3)c(C)c2c1 | nt | nt | nt | 2%[9.04 µM] | -8%[9.04 µM] | nt
O=C(Nc1nc2ccccc2s1)c1cc(-c2ccco2)nc2ccccc12 | ? | -9 | 26% | 18µM* | 18µM* | ?
Cc1ccc(NC(=O)CCNS(=O)(=O)c2ccc(Br)s2)cc1 | 0% | ? | ? | -3% | ? | -2%
CC(=O)N1c2ccc(S(=O)(=O)N3CCCC(C(=O)N4CCC(C)CC4)C3)cc2CC1C (configuration not stated) | -1% | 10 | 23% | 21µM* | 16µM* | -7%
O=C(Nc1nc(=O)c2ccccc2s1)c1ccc(F)cc1 | ? | -99* | ? | -28% | -5% | -3%
CC(C)CCNC(=O)C1CCN(S(=O)(=O)c2cccc3nsnc23)CC1 | nt | nt | nt | -17% | -9% | nt
CCCNC(=O)Nc1ccc(F)c(Cl)c1 | -7% | -18 | -4% | -7% | -2% | 0%
O=C(Cn1sc2ccccc2c1=O)NC12CC3CC(CC(C3)C1)C2 | ? | -99* | ? | 1.5µM* | 1.8µM* | ?
COC(=O)c1cc(S(=O)(=O)NCCc2sccc2C)c[nH]1 | -21% | 22 | -10% | -25% | -13% | -6%
COc1ccc(-c2noc(CCC(=O)Nc3ccc4c(c3)OCCO4)n2)cc1 | 4% | -2 | 26% | 16µM* | 15µM* | -5%
Cc1ccccc1N1CCN(C2CCCN(C(=O)c3noc4c3CCCC4)C2)CC1 (configuration not stated) | ? | -6 | ? | 9.2µM* | 8.2µM* | 10%
OC(CNCCNc1ncccc1C(F)(F)F)COc1ccc(F)cc1 (configuration not stated) | -2% | -82* | 0% | -27% | ? | -9%
N#Cc1c(NC(=S)NC(=O)C2CCCC2)sc2c1CCCCC2 | ? | -54* | ? | ? | ? | -2%
COc1cc(OC)c2c(-c3ccccc3)cc(=O)oc2c1 | -3% | 21 | ? | -12% | -14% | -9%
Cc1nc2c(C(=O)N3CCCC3)cnn2c(C)c1Cc1c(F)cccc1Cl | 2% | -2 | -24% | -36% | -26% | 1%
CC(C)NC(=O)c1ccc2c(c1)N(CC(=O)N1CCCCC1)C(=O)C(C)(C)O2 | -3% | -5 | 9% | -2% | -23% | -50%
O=C(NC1CCCCC1)C(c1ccc(F)cc1)N(CCc1ccccc1)C(=O)CN1C(=O)c2ccccc2S1(=O)=O (configuration not stated) | ? | 67 | 3% | 3.7µM* | 5.8µM* | 10%
CC(=O)c1ccc(N2C(=O)CC(N3CCN(S(=O)(=O)c4cc(C)ccc4C)CC3)C2=O)cc1 (configuration not stated) | 2% | 16 | -1% | 7% | -1% | -1%
CCOc1ccc(CCN2C(=S)N([C@@H](Cc3ccc(O)cc3)CN3CCC[C@@H]3CN3C(=S)NC[C@@H]3CC(C)C)C[C@@H]2Cc2ccc(O)cc2)cc1 | nt | 0 | nt | 5.2µM* | 3.7µM* | nt
O=S1(=O)CC(c2ccccc2)=NN=C(c2ccccc2)C1 | nt | 38 | nt | ? | ? | nt
O=C(Nc1ccccc1)c1nc[nH]c1C(=O)NCCNC(=O)c1[nH]cnc1C(=O)Nc1ccccc1 | ? | -1 | 1% | 13µM* | 18µM* | 6%
Cc1ccc(-c2nc(CS(=O)CC(=O)NCc3ccccc3)c(C)o2)cc1 (configuration not stated) | 0% | 11 | 9% | -26% | -20% | 1%
COc1ccc(S(=O)(=O)N2CCCCC2)cc1NC(=O)c1ccc2c(c1)OCO2 | -7% | 0 | 1% | ? | 15µM* | nt
SMILES | MCF10A rereplic | IL-1B inflam inh | Chronic BCR inh | DT40 TDP1 CPT | TDP1 cell noCPT | SW480 rerep
C/C(=N\NC(=O)c1c(Br)c(C)nn1C)c1ccc(NC(=O)c2ccoc2C)cc1 | 13% | 13 | -1% | -3% | 23µM* | -189%
CCOc1ccc(OCC)c(NC(=O)CCc2nc3cccnc3n2Cc2cccs2)c1 | nt | nt | nt | ? | 16µM* | nt
O=C(CNS(=O)(=O)c1ccc(Br)cc1)Nc1ccc2c(c1)OCCO2 | -1% | 17 | -1% | 4% | 5% | ?
COCCN(CC(=O)Nc1cccc(C)c1C)C(=O)c1oc2c(Cl)cccc2c1C | 2% | 21 | -1% | ? | ? | 1%
CCOc1ccc(CCNC(=O)COC(=O)c2cccnc2SC)cc1OCC | 6% | 8 | 1% | 11% | -8% | -3%
NC(=S)N/N=C/c1ncc(C(F)(F)F)cc1Cl | ? | -103* | ? | 0.41µM* | 0.52µM* | ?
COc1ccc(NC2=NCC(Cc3ccc(Br)cc3)S2)cc1 (configuration not stated) | ? | -91* | ? | ? | 26µM* | ?
CSc1ccccc1NC(=S)Nc1cccc(C(F)(F)F)c1 | ? | 0 | ? | -30% | -28% | -3%
CCCNc1c(NC(=O)c2cccs2)c(=O)oc2ccccc12 | 9% | -4 | ? | -24% | 4% | ?
CSCCC(NC(=O)c1ccccc1)C(=O)NCCCSc1ccccc1 (configuration not stated) | -4% | -22 | -9% | -29% | ? | -5%
O=C(CCN1C(=O)C2C3CC(C(Br)C3Br)C2C1=O)OCC(=O)c1cccc([N+](=O)[O-])c1 (configuration not stated) | -41% | 37 | ? | 4% | -14% | -54%
O=C(COC(=O)c1cc(S(=O)(=O)N2CCOCC2)c(Cl)cc1Cl)NCc1ccco1 | ? | -80* | -2% | 11% | 1% | -12%
Cc1ccc(Cn2ccn(Cc3ccc(C)cc3)c(=O)c2=O)cc1 | nt | nt | nt | -3% | -10% | nt
CC(C)CC1Nc2ncnc(N3CCN(c4ccccc4)CC3)c2N(Cc2ccccc2)C1=O (configuration not stated) | -1% | -20 | -17% | 16µM* | 15µM* | ?
O=C(CSc1nnc(-c2ccccc2)n1-c1ccccc1)c1ccc[nH]1 | 3% | 0 | 9% | ? | ? | nt
CCCCN(C(=O)c1cc2c(s1)CCC2)c1c(N)n(CCCC)c(=O)[nH]c1=O | -18% | -4 | 10% | -12% | -16% | -38%
